Experimental data published in PubChem BioAssay AID504332 (National Center for Advancing Translational Sciences (NCATS), 2011).
Several values for one entry are separate records, joined by “and”; a condition that tells them apart may be missing. Equal values may be shown once. Among all 350,000 compounds or so, about 31,000 (8.9%) were called active. Entries that show only a call come without a potency. Not shown: some 15% with an inconclusive outcome. Calls follow the shape of the dose curve; as a rule, active = well fitted inhibition curve with a large enough effect; inconclusive = small, poorly fitted or top-dose-only effect; inactive = no such curve, though single readings can be large or run the other way. For the sample, actives were picked, then their nearest neighbours and some compounds at random. The source holds several records for some structures; these can differ, active in one and inactive in another.

Target: Histone-lysine N-methyltransferase EHMT2 (Homo sapiens) (UniProt Q96KQ7)
Sequence (Q96KQ7 913-1193 limits assumed): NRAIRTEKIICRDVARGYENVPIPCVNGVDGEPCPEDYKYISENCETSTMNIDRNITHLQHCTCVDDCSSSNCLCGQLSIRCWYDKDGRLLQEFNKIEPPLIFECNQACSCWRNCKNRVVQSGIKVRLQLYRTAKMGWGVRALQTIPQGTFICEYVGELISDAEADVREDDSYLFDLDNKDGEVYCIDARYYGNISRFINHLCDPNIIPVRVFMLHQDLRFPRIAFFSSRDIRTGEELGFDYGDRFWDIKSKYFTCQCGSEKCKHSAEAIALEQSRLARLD
Test: qHTS Assay for Inhibitors of Histone Lysine Methyltransferase G9a; also: nearly all actives have a fitted effect of over 75% in size
Details: G9a H3K9 monomethylation, AlphaScreen, 2 h; series mostly up to 59 µM
How it was run: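 Using a bead-based AlphaScreen, monomethylated H3K9 product from 2 h room-temperature reactions (G9a 20 nM, peptide 500 nM, SAM 20 uM) was detected with 0.5 ug/mL rabbit anti-H3K9me1 antibody.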
Potency is read from the fitted curve at half-maximal effect.

| Compound | Potency | activity, negative = inhibition |
| --- | --- | --- |
| CCN(CC)CCCC(C)Nc1ccnc2cc(Cl)ccc12 (stereo not drawn) | 25.1 µM (active) | -36.5% [at 2.33 µM] (inactive) and 28.9% [at 12.7 µM] (inactive) |
| NC(=O)c1ccc(CN2CCC(Cc3ccccc3)CC2)cc1 | inactive |  |
| CNC(=S)NNC(=O)c1sccc1OCc1ccccc1 | 50.1 µM (active) |  |
| c1cc(-c2nn[nH]n2)ccc1CN1CCCCC1 | inactive |  |
| COC(=O)c1ccc(C2CC(=O)Nc3cc(OC)c(OC)cc32)cc1 (stereo not drawn) | inactive |  |
| Cn1c(N)cc(-c2ccc(F)cc2)c(C#N)c1=O | inactive |  |
| C=CCn1c(C23CC4CC(CC(C4)C2)C3)n[nH]c1=S | 3.16 µM (active) |  |
| C=CCn1c(=S)sc2c(=O)[nH]c(C)nc21 | inactive |  |
| CCc1ccc(-c2nc(SCC(=O)NC3CCCC3)n[nH]2)cc1 |  | 32.1% [at 102 µM] (inactive) |
| Cc1c2cnn(-c3ccccc3)c(=O)c2c(C)n1C(C)C(=O)Nc1ccc(Br)cc1F (stereo not drawn) | inactive |  |
| Cc1ccc(OCCSc2nc(-c3cccs3)nc3cc(=O)[nH]n23)cc1Cl | inactive |  |
| CC(C)CCN1NC2(CCC(C)CC2)NC1=S (stereo not drawn) | 11.2 µM (active) |  |
| Cc1ccc(C(=O)Nc2cccc3ncccc23)cc1[N+](=O)[O-] |  | 35.3% [at 12.7 µM] (inactive) |
| O=C(Nc1ccc2ccccc2c1)/C(=C\c1ccc2c(c1)OCO2)NC(=O)c1ccco1 | inactive |  |
| COc1ccc(C(=O)NCC(c2ccc(N(C)C)cc2)N2CCc3ccccc32)c(OC)c1 (stereo not drawn) | inactive |  |
| O=C(Nc1cccc(C(=O)NC2CC2)c1)c1ccc(F)c(S(=O)(=O)N2CCOCC2)c1 |  | 11.8% [at 0.501 µM] (inactive) |
| Cc1ccc(-c2nn3c(=O)cc(CN4CCN(C(=O)Nc5cccc(C(F)(F)F)c5)CC4)nc3s2)cc1 | inactive |  |
| COCc1c(C(=O)OCC(=O)Nc2ccc(OC(F)F)cc2)oc2ccccc12 |  | -14.1% [at 12.7 µM] (inactive) |
| O=C(CN1CCCCC1)NC(=O)Nc1ccccc1F | inactive |  |
| CSc1ncc(Cl)c(C(=O)Nc2ccc(S(=O)(=O)N3CCCC(C)C3)cc2)n1 (stereo not drawn) | inactive |  |
| O=C(CN1CCN(S(=O)(=O)/C=C/c2ccccc2)CC1)Nc1ccc(N2CCOCC2)cc1 | 35.5 µM (active) |  |
| CCCC(=O)N1CCN(c2nc3c(OC)ccc(C)c3s2)CC1 | inactive |  |
| Cc1ccc(NC(=O)Cn2c(=O)n(-c3ccccc3)c(=O)c3c4c(sc32)CCCC4)cc1 | inactive |  |
| O=C(O[C@H]1[C@H](Cc2ccccc2)NS(=O)(=O)[C@H]2C[C@@H]3C=C[C@]12O3)c1ccc([N+](=O)[O-])cc1 |  | -6.93% [at 2.33 µM] (inactive) |
| Cc1cc(/C=N/NC(N)=O)c(C)n1C1CCCCC1 | 50.1 µM (active) |  |
| CCN(/N=C/c1ccccc1)c1cc(=O)n(C)c(=O)[nH]1 | inactive |  |
| CN(C)c1nc(NN)nc(Nc2ccc(F)cc2)n1 | inactive |  |
